# An excerpt weighted towards active compounds, which were near 2.2% of everything screened.
# KLF5 inhibitor – KLF5 expression inhibitors, primary screen, DLD-1 cells, luminescence; DLD-1 KLF5 promoter-luciferase reporter; inhibition, % at 5 µM; 290,000 compounds, 0.23% hits; AID 1700, 2009;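 active = inhibition above a per-plate limit of that plate's mean compound inhibition plus 3 SD, cut at about 60% in these data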;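 also: 0% = DMSO wells and 100% = LY294002 at 200 µM; higher means less KLF5 promoter-driven luciferase light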
# aSyn UTR inh – MLPCN primary screen, SNCA 5' untranslated region; alpha-synuclein 5'UTR reporter, inhibitor activity; inhibition, % (tested at 7.5 µM); 300,000 compounds, 0.82% hits; in the data active = inhibition above about 60%;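 also: H4 neuroglioblastoma cells stably carrying SNCA 5'UTR luciferase fusion; 0% = DMSO wells and 100% = positive control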
# APP transl inh – inhibitors of APP translation via 5'UTR reporter, primary screen, APP 5'UTR luciferase, SH-SY5Y cells; SH-SY5Y APP 5'UTR-luciferase reporter, luminescence; inhibition, % at 2 µM; 190,000 compounds, 0.82% hits; AID 1285, 2008;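 active = inhibition above a set limit, derived from the sample mean plus 3 SD, cut at about 45% in these data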
# Ba/F3 V617F tox – reduced viability of JAK2V617F-dependent Ba/F3 cells, primary screen, JAK2V617F inhibitor project, cell-based, Ba/F3 EpoR-JAK2V617F, luminescence; ATP luminescence; 220,000 compounds, 1.1% hits; AID 1446, 2008; inhibition, % at 5.6 µM;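 active = inhibition above the campaign mean plus 3 SD over all tested compounds, cut at about 24% in these data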;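 also: cytokine-independent growth of Ba/F3 cells driven by EpoR plus mutant JAK2; 0% = DMSO-treated cells and 100% = JAK inhibitor I control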
# IEC-6 tox – cytotoxicity in IEC-6 intestinal epithelial cells, primary screen, cytotoxicity control for KLF5 inhibitor project, cell-based, luminescence | inhibition, % at 5 µM | IEC-6 cytotoxicity, luminescence viability | 290,000 compounds, 0.78% hits;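 also: 0% = plate median of test compound wells and 100% = cytotoxic reference compound wells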
# BaF3 tox – parental Ba/F3 cell viability inhibition, counter-screen for JAK2V617F inhibitor project, murine pro-B, CellTiter-Glo luminescence; CellTiter-Glo ATP luminescence; inhibition, % at 5.6 µM; 220,000 compounds, 1.1% hits; AID 1486, 2009;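 active = inhibition above a per-campaign cutoff, the mean inhibition of all tested compounds plus 3 SD, cut at about 27% in these data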;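 also: 0% = DMSO wells and 100% = JAK Inhibitor I control wells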
# IEC-6 tox confirm – cytotoxic compounds in IEC-6 epithelial cells, confirmation, cytotoxicity control, cell-based, luminescence | shares compounds with IEC-6 tox | 1,900 compounds, 63% hits | AID 1907, 2009 | IEC-6 rat intestinal epithelial viability | inhibition, % at 5 µM;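 also: 0% = vehicle and 100% = reference cytotoxic drug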
# Active calls of the source: *; / = not tested or not shown. Rule as the data show it, unless noted: active = inhibition above about 22%; inactive = the rest.
SMILES,KLF5 inhibitor,aSyn UTR inh,APP transl inh,Ba/F3 V617F tox,IEC-6 tox,BaF3 tox,IEC-6 tox confirm
COc1cccc(-c2cc(=O)c3cc(NC(=O)c4ccc(N(C)C)cc4)ccc3[nH]2)c1,34.6,115.0*,92.0*,91.1*,70.7*,97.2*,70.5*
Cc1cc(C(=O)OCC(=O)NCc2ccco2)c(C)n1-c1ccc(F)cc1,-4.3,80.4*,75.2*,-0.6,45.3*,4.0,57.2*
COc1cc(C(=O)ON=C2C=C(C)C(=O)C(C)=C2)cc(OC)c1OC,-15.8,-3.1,14.9,1.2,7.6,0.7,/
CCN(CC(=O)Nc1ccccc1C(F)(F)F)C(=O)CCc1c(C)[nH]c(=O)c(C#N)c1C,6.7,9.2,/,/,-4.7,/,/
Cc1ccc(S(=O)(=O)Nc2cccc(N(C)S(C)(=O)=O)c2)cc1[N+](=O)[O-],-20.9,0.2,2.1,96.9*,22.8*,95.0*,-9.1
O=[N+]([O-])c1ccc(Cl)c(C2Nc3cccc4cccc(c34)N2)c1,17.1,25.8,4.7,100.1*,69.7*,102.5*,35.2*
CCOC(=O)c1[nH]c(C)c(C(=O)c2ccc(C)cc2)c1C,15.7,36.5,94.9*,77.8*,81.7*,77.4*,62.2*
COc1ccc(CN2CCNC(=O)C2CC(=O)NCCCC2CCCC2)c(F)c1 (centres undefined),-13.7,-13.8,/,/,4.2,/,/
CN1CCN(S(=O)(=O)c2cccs2)CC1,-30.9,-18.5,19.4,-1.3,-0.3,0.3,/
CCN1/C(=C/c2ccc3cc(C)ccc3[n+]2CC)Sc2cc(C)ccc21,16.9,/,63.1*,99.3*,34.8*,84.8*,33.9*
CCCn1c(=O)n(C)c(=O)c2c(SC(C)C(=O)NCC3CCCO3)nc(CC(C)C)nc21 (centres undefined),/,9.9,/,/,/,/,/
CC(C)(C)NC(=O)Nc1nnc(SCC(=O)NC2CCCCC2)s1,/,-16.8,/,/,/,/,/
Cc1cccc2c1N(CCOc1ccccc1Cl)C(=O)C2=O,-7.9,18.7,7.7,18.9,50.4*,10.7,21.4
COCCNC(=S)N/N=C(\C)c1ccccc1O,40.4,-161.4,78.6*,1.4,85.2*,8.7,17.8
COc1ccc(-n2ncc3c(N4CCC(C)CC4)ncnc32)cc1,-42.9,18.5,/,/,-5.8,/,/
CC(=O)c1cnc(Oc2cc(Cl)ccc2Cl)nc1C,-19.5,-3.8,/,/,2.9,/,/
CC(=O)Nc1ccc(NC2=C/C(=N/S(=O)(=O)c3cccs3)c3ccccc3C2=O)cc1,-32.5,82.6*,34.9,3.3,43.3*,3.1,3.9
Cc1ccc(OCCn2cc(C(=S)N3CCCC3)c3ccccc32)cc1C,23.8,-37.6,-0.8,3.1,69.6*,2.8,44.3*
Cc1cccc(NC(=O)CSc2nnc(CNC(=O)c3ccco3)n2C)c1,15.1,2.0,/,/,6.7,/,/
Cc1ccc(S(=O)(=O)c2ncccc2[N+](=O)[O-])cc1,25.0,-38.8,/,/,100.6*,/,1.8
CC(C)(C)c1ccc(CSc2nc(N)cc(=O)[nH]2)cc1,-60.0,-79.3,/,/,5.6,/,/
CCCc1c(C)nn(C(=O)/C(C#N)=N/Nc2ccccc2[N+](=O)[O-])c1C,-24.1,-33.8,-64.5,-1.7,-1.3,3.9,/
Cc1c(Nc2cc(Cl)c3nonc3c2[N+](=O)[O-])c(=O)n(-c2ccccc2)n1C,3.3,/,95.3*,95.0*,96.5*,103.4*,8.8
CCn1c2ccccc2c2cc(NC(=O)CNCc3ccccc3OC)ccc21,50.7,-15.6,/,/,71.1*,/,40.0*
Cc1cccc(Cc2cnc(NC(=O)c3ccc(C)o3)s2)c1,-99.2,15.8,-76.5,71.0*,59.4*,75.8*,39.5*
SMILES,KLF5 inhibitor,aSyn UTR inh,APP transl inh,Ba/F3 V617F tox,IEC-6 tox,BaF3 tox,IEC-6 tox confirm
Cc1ccc(CNC(=O)CN2C(=O)CSc3ccc(S(=O)(=O)N4CCC(C)CC4)cc32)cc1,-12.5,-10.3,/,/,-3.2,/,/
Cc1ccc(C#N)c(SCc2ccccc2F)n1,-3.2,21.6,/,-1.6,3.0,1.6,/
O=Cc1cccnc1SCc1ccccc1,/,-39.5,/,/,/,/,/
O=C(Nc1ccc(-n2cccn2)cc1)C1CCCCN1Cc1cccc2c1OCO2 (centres undefined),39.3,-2.1,/,/,54.1*,/,36.9*
COc1ccc2[nH]c(-c3cccc(F)c3)cc(=O)c2c1,60.4,62.6*,92.9*,76.1*,74.6*,73.8*,59.7*
CC(CNC(=S)Nc1cc(F)cc(F)c1)CSc1ccc(Cl)cc1 (centres undefined),13.7,32.0,-29.3,-0.8,-0.9,5.2,/
O=C(CSc1nnnn1C1CC2C=CC1C2)Nc1ccc(C(=O)O)cc1 (centres undefined),/,-10.8,/,/,/,/,/
C/C(=N\NC(=O)c1ccncc1)c1cccs1,-12.2,-48.3,4.8,1.4,3.9,6.7,/
CCCCn1c(Cn2nc(C(=O)O)c3ccccc3c2=O)nc2cc(S(N)(=O)=O)ccc21,-14.2,1.6,/,/,-4.9,/,/
COc1ccccc1CNS(=O)(=O)c1ccc(-c2cc(C)no2)cc1,53.1,80.0*,/,/,78.9*,/,53.3*
COc1ccc(-n2c(=O)[nH]c3cc(C(=O)NCCc4ccccc4)ccc3c2=O)cc1OC,18.4,5.3,/,/,-1.3,/,/
CCOC(=O)Cn1ccc(NC(=O)c2ccc3c(c2)OCO3)n1,-24.0,22.4,/,/,-4.7,/,/
COc1ccc(/C(C)=N/NC(=S)NCCc2ccccc2)c(O)c1,-1.7,-3.4,/,/,40.3*,/,2.0
CC(=O)Nc1ccc2c(c1)C(=O)c1ccccc1C2=O,-152.1,-185.3,-185.8,3.1,1.7,10.6,/
CC(C)C[C@H](NC(=O)OC(C)(C)C)C(=O)N[C@@H](CO)[C@H](O)[C@@H]1C[C@@H]1C(=O)N(C)C,7.4,5.3,/,/,-1.5,/,/
CCC(C)NC(=O)[C@@H]1CSC2c3ccccc3C(=O)N21 (some centres undefined),-11.3,12.1,/,/,5.0,/,/
CN(C)C(=S)Nc1nc2ccccc2s1,-181.6,-136.6,-63.4,2.9,30.2*,3.5,-5.2
Cc1cccc(NC(=O)Cn2cc(C(=O)C3CC3)c3ccccc32)c1C,-12.5,-10.8,/,/,28.6*,/,16.1
Cc1cc(C)n(/N=C/c2cccs2)c(=O)c1C#N,-30.9,-11.6,-0.5,3.1,70.6*,1.7,4.7
CCOC(=O)c1[nH]c(C)c(C(=O)Nc2cc(OC)ccc2OC)c1C,59.8,35.8,91.1*,75.2*,86.4*,75.1*,61.0*
COc1ccc(C(=O)NC(C)CCn2cccn2)cc1OC1CCN(C(C)C)CC1 (centres undefined),-7.4,0.3,/,/,-3.2,/,/
COc1cc(C(=O)Oc2ccc(/C=N/NC(=O)c3ccncc3)cc2)cc(OC)c1OC,-17.7,7.5,/,/,-4.2,/,/
COc1ccc(Nc2oc(COc3ccccc3F)nc2C#N)cc1,-20.4,38.5,-1.2,-0.9,3.5,3.1,/
COc1ccc(C(=O)N/N=C(\c2ccccc2)c2ccccn2)cc1,25.0,107.0*,77.9*,73.8*,28.5*,68.5*,64.8*

# Bioassay records deposited in PubChem by several laboratories.
